High-throughput results deposited in PubChem BioAssay by The Scripps Research Institute Molecular Screening Center.
UHRF1 binding – blocks human UHRF1 binding to methylated DNA; Q96T88; UHRF1 binding to methylated oligo, TR-FRET; inhibition, % at 4.4 µM; 0.75% of 370,000 active; AID 687016; in the data active means inhibition above about 21%;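 further: UHRF1 SRA domain binding a hemimethylated CpG hairpin DNA probe; 0% = median of test compound wells and 100% = reference inhibitor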
Target sequence (Q96T88 whole entry, looked up, the tested form may be a part): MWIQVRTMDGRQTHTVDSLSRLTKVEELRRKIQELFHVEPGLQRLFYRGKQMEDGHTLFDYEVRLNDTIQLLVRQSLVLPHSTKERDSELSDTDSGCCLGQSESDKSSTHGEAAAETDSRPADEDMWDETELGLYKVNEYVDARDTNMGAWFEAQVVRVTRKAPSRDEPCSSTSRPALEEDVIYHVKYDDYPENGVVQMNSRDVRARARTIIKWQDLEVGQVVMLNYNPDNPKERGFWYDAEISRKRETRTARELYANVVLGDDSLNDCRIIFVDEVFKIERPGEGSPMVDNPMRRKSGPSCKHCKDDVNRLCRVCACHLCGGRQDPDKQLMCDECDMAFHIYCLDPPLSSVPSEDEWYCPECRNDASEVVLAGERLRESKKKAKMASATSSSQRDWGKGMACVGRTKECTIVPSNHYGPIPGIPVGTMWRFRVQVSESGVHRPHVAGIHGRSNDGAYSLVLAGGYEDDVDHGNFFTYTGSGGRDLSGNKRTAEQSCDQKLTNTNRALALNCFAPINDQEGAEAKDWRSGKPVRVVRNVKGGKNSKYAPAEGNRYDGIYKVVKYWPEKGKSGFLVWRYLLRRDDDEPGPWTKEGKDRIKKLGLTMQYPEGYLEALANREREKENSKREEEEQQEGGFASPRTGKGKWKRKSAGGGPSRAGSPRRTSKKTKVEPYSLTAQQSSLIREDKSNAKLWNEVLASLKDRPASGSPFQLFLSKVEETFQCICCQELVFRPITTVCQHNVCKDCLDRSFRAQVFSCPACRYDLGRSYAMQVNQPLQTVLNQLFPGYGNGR
PLCb3 inh – inhibitors of human phospholipase C beta3 | Q01970 | Purified PLC-beta3, fluorogenic substrate, fluorescence | inhibition, % at 12.2 µM | 0.18% of 370,000 active; in the data active means inhibition above about 11%;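 further: 0% = median of compound wells on plate and 100% = full blocker control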
LEDGF integ inh – blocks HIV-1 LEDGF/p75-dependent DNA integration; TR-FRET IN-LEDGF/p75 DNA integration, Eu/Cy5; inhibition, % at 3.7 µM; 0.64% of 370,000 active;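 active means inhibition above the screen-wide mean plus 3 SD, cut at about 13% in these data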;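 further: signal is the Cy5 over europium emission ratio at 671 and 618 nm; 0% = plate median of compound wells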
PLC-gamma1 inh – inhibitors of human phospholipase C gamma1. P19174. purified PLC-gamma1, fluorogenic substrate, fluorescence. inhibition, % at 12.2 µM. 0.84% of 370,000 active
MBD2 inh – blocks human MBD2 binding to methylated DNA; AID 686964; inhibition, % at 4.4 µM; TR-FRET, MBD2 binding to methylated oligonucleotide; 0.31% of 370,000 active; Q9UBB5; in the data active means inhibition above about 13%
PLCgamma1 ctr – counter-screen for PLC-beta3 inhibitors: inhibitors of human PLC-gamma1 | purified PLC-gamma1, fluorogenic substrate, fluorescence | 3.1% of 3,300 active | AID 743258 | inhibition, % at 12.3 µM | shares compounds with PLC-gamma1 inh
PLCbeta3 conf – confirmation of human PLC-beta3 inhibitors; shares compounds with PLC-gamma1 inh; purified PLC-beta3, fluorogenic substrate fluorescence; inhibition, % at 12.3 µM; 1% of 3,300 active; in the data active means inhibition above about 11%
* hit, by the source's call; x = no result shown. Hits are enriched below; roughly 2.4% of the tested compounds scored in any of these assays. Unless noted, no stated cut-off is given here; in the data, active means inhibition above about 9.5%; inactive means the rest.

SMILES	UHRF1 binding	PLCb3 inh	LEDGF integ inh	PLC-gamma1 inh	MBD2 inh	PLCgamma1 ctr	PLCbeta3 conf
CCOC(=O)[C@H](CCc1ccccc1)N[C@@H](C)C(=O)N1C(C(=O)O)C[C@@H]2CCC[C@@H]21 (stereo partly drawn)	1	10	2	10*	-8	-1	-1
CCOC(=O)c1c2c(n(C)c1C)C(=O)C(=O)c1ccc(Br)cc1-2	0	0	7	1	5	x	x
COc1ccc(CNCCS(=O)(=O)NCc2ccccc2)cc1	4	2	2	-2	4	x	x
CCC(NC(=O)C1CCCN(c2ncccn2)C1)c1ccccc1 (stereo not drawn)	1	-11	1	-9	2	x	x
O=C(CNC(=O)Cc1ccccc1)N=Nc1c(O)[nH]c2ccccc12	-5	-3	-3	-2	-10	x	x
O=C(CSc1nc2ccccc2c(=O)n1-c1ccccc1)Nc1ccc2c(c1)CCC2	-2	4	3	4	-6	x	x
O=C1CC(N2CCN(Cc3ccccc3)CC2)C(=O)N1c1ccc2c(c1)OCCO2 (stereo not drawn)	1	0	1	0	5	x	x
CN(C)c1ccc(C=c2c3ccccc3n3c2c2ccccc2[n+]3C)cc1	2	-19	-12	-8	1	x	x
O=C(N/N=C/c1c(F)c(F)c(F)c(F)c1F)c1cc(-c2ccccc2)nc2ccccc12	5	2	2	14*	-6	-7	-2
CNS(=O)(=O)c1cccc(C(=O)OCC(=O)NC2CCCC2)c1	3	-2	6	9.6*	2	-4	0
CC(C)CN1C(=O)C(=O)N(CC(=O)Nc2cc(Cl)ccc2Oc2ccccc2)C1=O	2	3	3	20*	7	7	10
CN1CCN(NC(=O)/C=C/c2cccc([N+](=O)[O-])c2)CC1	1	2	-3	12*	-4	-10	-3
COc1ccc(CNC(=O)C2(C)Cc3c(-c4cccc(C(N)=O)c4)ccnc3O2)cc1OC (stereo not drawn)	2	3	0	10*	1	-4	-2
O=C(CSc1ccccc1)N(c1ccc(Br)cc1)c1nccs1	4	6	1	14*	-2	-1	-1
COc1ccc2ccccc2c1C=NNC(=O)c1cc(-c2ccc(C)c(C)c2)n[nH]1	-3	-29	1	-21	-2	x	x
C[C@@H]1CCCN1c1cccc2c1S(=O)(=O)N(C1CC1)CCCO2	5	-9	-4	-4	1	x	x
CCOC(=O)CC[C@H]1CC[C@]2(CCCN(C(=O)c3ccco3)C2)O1	2	0	-4	-2	5	x	x
COC(=O)[C@]12C[C@H](CC(=O)N3CCN(C(=O)c4ccco4)CC3)C(=O)N(Cc3ccco3)C1=C[C@H](C(C)(C)C)O[C@@H]2C	-1	-1	-3	0	0	x	x
O=C(CCCN1C(=O)c2ccccc2C1=O)Nc1nccs1	-2	2	0	14*	-1	-3	1
O=C(c1ccc(NS(=O)(=O)c2cccc([N+](=O)[O-])c2)cc1)N1CCCCCC1	-1	-3	3	1	-2	x	x
COC(=O)C1CN(Cc2cn(CCC3OCCO3)nn2)CCS(=O)(=O)N1Cc1ccc(F)cc1 (stereo not drawn)	13	0	2	-3	3	x	x
O=C(NC1CCCCC1)N1CCCC(c2nc(-c3cccs3)no2)C1 (stereo not drawn)	6	10	0	10*	3	-7	-1
COc1cc(C(N)=O)ccc1OCc1ccccc1	6	11*	6	7	4	-7	-2
O[C@H](COc1cccc(F)c1)CN1CCC(C(O)(c2ccccc2)c2ccccc2)CC1	0	1	0	1	4	x	x
Cc1cccnc1NC(=O)c1ccc(S(=O)(=O)N2CCCCC2)cc1	1	3	4	11*	-2	-3	6
SMILES	UHRF1 binding	PLCb3 inh	LEDGF integ inh	PLC-gamma1 inh	MBD2 inh	PLCgamma1 ctr	PLCbeta3 conf
COc1ccc(N/N=C(\C#N)C(=N)SCc2ccccc2)cc1	2	2	7	9.6*	-6	6	2
COCCn1c(SCC(=O)N2CCCC2)nc2c(c1=O)SCC2	1	11*	3	7	-6	4	4
CN(C)S(=O)(=O)N1CCC(Oc2cccc(C(=O)NCCC3=CCCCC3)c2)CC1	6	-10	-2	11*	7	-12	-1
CN(C)S(=O)(=O)c1ccc(C(=O)NCCSc2ccc(Br)cc2)cc1	3	4	8	10*	3	-3	3
Cc1ccc(S(=O)(=O)N(CC(=O)N/N=C\c2cccs2)c2cccc3cccnc23)cc1	-1	2	-3	-2	2	x	x
CCCOc1ccc(/C=N\NC(=O)CCc2n[nH]c(=O)[nH]c2=O)cc1OC	4	13*	3	11*	-5	-8	-1
O=C(CN1CCCC1)NC1C2CC3CC(C2)CC1C3 (stereo not drawn)	-1	3	2	0	-2	x	x
O=C(O)c1ccccc1C(=O)NCc1cccnc1	4	14*	-1	5	-4	-5	3
CCOc1ccc(CCNC(=O)c2cc3ccsc3n2C)cc1OCC	2	2	0	7	8	x	x
CCOC(=O)C(NC(=O)CC)(Nc1ccc(S(N)(=O)=O)cc1)C(F)(F)F (stereo not drawn)	0	-8	4	1	2	x	x
COC(=O)c1c(N)sc2c1CC(C)(C)OC2	4	1	2	11*	3	-8	-6
CC(=O)Nc1ccc(NS(=O)(=O)c2ccc(Cl)s2)cc1	0	2	4	4	-7	x	x
COc1ccc(-c2noc(C3CCCN(C(=O)Nc4cc(C)cc(C)c4)C3)n2)cc1 (stereo not drawn)	4	4	0	4	-4	x	x
CC[C@H](CCCc1ccc(OC)cc1)CCC(=O)N(c1ccccc1)c1ccccc1	-3	3	-2	-2	3	x	x
COc1cccc(C2=NCCc3cc4c(cc32)OCO4)c1OC	1	-129	8	-111	-2	x	x
CCOC(=O)c1sc(NC(=O)C2CC2)cc1C	2	5	2	11*	-2	-8	-1
NC(c1csc(Nc2ncccn2)n1)c1ccccc1Cl (stereo not drawn)	0	11	10	12*	0	-8	0
CCN(CC(=O)NCc1cccs1)S(=O)(=O)c1cc(NC(C)=O)ccc1OC	15	-10	0	9.6*	8	-4	-6
